In the supplement of paper PMC10338343:
± gives the standard deviation.

Key:
[1] = tested on: MILI (PIWIL2) piRISC loaded with L1MC piRNA (26 nt); experiment: pre-steady-state target cleavage rate (min^-1); guide: L1MC piRNA 5'p-UAACUAAAUACUAUGCAAGCUGUAGG; higher = faster piRNA-guided slicing of the target;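 note: 1 nM active piRISC with 0.1 nM target library at 33 °C single turnover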
Method in brief: (§1)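 Cleave-'n-Seq measured uncleaved targets by sequencing after a transcribed, DNA-blocked target RNA library […] was mixed with 1 nM active affinity-purified piRISC holding one synthetic guide, with or without 500 nM GTSF1 partner protein, at 33 °C in HEPES–potassium acetate buffer for 0–8 or 0–960 min. Counts were normalised to depth and to weakly complementary targets, three trials were pooled, and k3 was capped at 0.0001 min^-1. A burst-and-steady-state fit gave the pre-steady-state cleavage rate.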

[2] = tested on: EfPiwi piRISC loaded with L1MC piRNA (26 nt); experiment: pre-steady-state target cleavage rate (min^-1); auxiliary factor: 500 nM Ephydatia muelleri Gtsf1; guide: L1MC piRNA 5'p-UAACUAAAUACUAUGCAAGCUGUAGG; MIWI and MILI are mouse PIWI proteins and EfPiwi is from a freshwater sponge; tags in brackets are library labels; higher = faster piRNA-guided slicing of the target
Method in brief: as §1

[3] = auxiliary factor: 500 nM mouse GTSF1
[4] = auxiliary factor: none (no GTSF1)

Sequence	pre-steady-state target cleavage rate [1, 3]	pre-steady-state target cleavage rate [1, 4]	pre-steady-state target cleavage rate [2]
UCCUCGUACAGGUUGCAUAGUAUUUAGUUA	0.249 ± 0.01	0.00988 ± 0.0022	0.0399 ± 0.0088
UCCUGGAAGUGCUUGCAUAGUAUUUAGUUA	0.127 ± 0.013	0.00836 ± 0.0022	0.00537 ± 0.0019
UCCUCCUACUCGUUGCAUAGUAUUUAGUAA	0.176 ± 0.024	0.00408 ± 0.0019	0.00477 ± 0.0029
UCCUCCUACAGCAUGCAUAGUAUAUAGUUA	0.243 ± 0.021	0.00579 ± 0.0023	0.00519 ± 0.0032
UCCUGGAUGUCCGUUGCAUAGUAUUUAGUUA	0.0604 ± 0.018	0.008 ± 0.0033	0.00412 ± 0.0033
UCCUGCUACAGCUUGCAUAGUAUUAUAGUUA	0.189 ± 0.021	0.00585 ± 0.0024	0.0103 ± 0.0037
UCCUGCAUGAGCUUGCAUAGUAUUUAGUAA	0.234 ± 0.024	0.00554 ± 0.0022	0.0061 ± 0.0025
UCCUGGAUGUGGUUGCAUAGUAUUUAGUAA	0.0925 ± 0.021	0.0105 ± 0.0041	0.11 ± 0.056
UCCUCCUACAGCUUGGAUAGUAAUUAGUUA	0.25 ± 0.024	0.00499 ± 0.0021	0.0274 ± 0.0089
UCCUCGUACAGCUAGCAUAGUAUUUAGUUA	0.281 ± 0.012	0.00766 ± 0.0022	0.0402 ± 0.01
UCCUGGAACAGCUUGCAUAGUAUUAGUUA	0.199 ± 0.016	0.0037 ± 0.0023	0.00229 ± 0.0021
UCCUGCUUCAGCUUGCAUAGUAUUUAGUAA	0.224 ± 0.025	0.00397 ± 0.002	0.00811 ± 0.0033
UCCUGGAUGAGCUCGCAUAGUAUUUAGUUA	0.241 ± 0.017	0.0047 ± 0.0035	0.0143 ± 0.0042
UCCUGGUACAGCUUGCCUAGUAUUUAGUUA	0.213 ± 0.019	0.00843 ± 0.0026	0.00475 ± 0.0026
UCCUGGAACAGCUGCAUAGUAUUUAGUUA	0.279 ± 0.021	0.0069 ± 0.0026	0.0362 ± 0.0095
UCCUCCUUCUGCUUGCAUAGUAUUUAGUUA	0.269 ± 0.018	0.00966 ± 0.002	0.11 ± 0.028
UCCUCCUACACCUUGCAUAGUAAUUAGUUA	0.196 ± 0.031	0.00304 ± 0.0027	0.0071 ± 0.0031
UCCUGGUACAGCUUGCUUAGUAUAUAGUUA	0.197 ± 0.045	0.00855 ± 0.0026	0.0737 ± 0.025
UCCUGGAUGAGGUUGCAUAGUAUUUAGUUA	0.129 ± 0.015	0.0136 ± 0.0032	0.00786 ± 0.0024
UCCUGGAUCAGCUCUGCAUAGUAUUUAGUUA	0.246 ± 0.024	0.00786 ± 0.0034	0.101 ± 0.023
UCCUGCUACAGCUUGCAUAGUAUUUUGUUA	0.168 ± 0.025	0.00464 ± 0.0019	0.00916 ± 0.0029
UCCUGGAACAGCUUGCAUUGUAUUUAGUAA	0.17 ± 0.02	0.00563 ± 0.0025	0.00646 ± 0.0024
UCCUGGAUGUGCUUGCAUAGUAUUUAGUAA	0.246 ± 0.031	0.00665 ± 0.0025	0.00442 ± 0.002
UCCUCGUACAGCUUGCAUUGUAUUUAGUUA	0.223 ± 0.011	0.00719 ± 0.0021	0.0163 ± 0.004
UCCUGGAACAGCUUGCAUCGUAUUUAGUUA	0.0882 ± 0.013	0.00682 ± 0.0024	0.0172 ± 0.0048
